# Shown is part of a subset that was picked to be rich in hits.
# CD40 NFkB inh = CD40 pathway inhibition in BL2 cells; BL2 NF-kB luciferase reporter, CD40L-induced, 4 h; inhibition, % at 10 µM; 83,000 tested, 0.94% active; AID 1053188;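 active means mean inhibition of at least 50% with a set share of replicates also reaching that level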;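 further: 0% = neutral control wells and 100% = IKK inhibitor VII at 50 µM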
# * hit, by the source's call; + = active, no number; ! = a repeat was not active; [ ] = dose if it differs, or a comment.
SMILES,CD40 NFkB inh
C[C@H](CO)N1C[C@H](C)[C@@H](CN(C)Cc2cccc(C(F)(F)F)c2)OCc2ccccc2-c2c(n(C)c3ccccc23)C1=O,73*[25 µM]
N#C[C@@H]1[C@H](c2ccc(C#Cc3ccccc3F)cc2)[C@H](CO)N1C(=O)c1cccnc1,11[25 µM]
O=C(COC(=O)c1ccc(OC(F)F)cc1)Nc1ccc2c(c1)OCCO2,-6
c1ccc(CCc2nc(-c3ccccn3)no2)cc1,-80
c1ccc(-c2nc3ccccc3s2)nc1,-84
N#C[C@H]1[C@H](c2ccc(C#Cc3cccc(F)c3)cc2)[C@@H](CO)N1C(=O)C1CCCC1,42
C[C@@H]1CN(C)C(=O)c2cccnc2O[C@H]1CN(C)C,-3
COc1ccc2c3c(n(C)c2c1)[C@H](CO)NCC31CN(S(=O)(=O)c2ccc(C)cc2)C1,-10[25 µM]
CSc1nsc(SC)c1C(=O)O,4
COc1ccccc1S(=O)(=O)N[C@H]1CC[C@@H](CCn2cc(C3CCCC3)nn2)O[C@@H]1CO,-18
C[C@H](NC(=O)N(C)C[C@H]1OCc2ccccc2-c2c(n(C)c3ccccc23)C(=O)N([C@H](C)CO)C[C@@H]1C)c1ccccc1,-9
O=C(C[C@H]1CC[C@@H]2[C@H](COC[C@@H](O)CN2C(=O)Nc2ccc(F)cc2)O1)NC1CCC1,-5[25 µM]
COc1ccc(-c2nc(NC(=O)c3ccco3)sc2C)cc1,51*
O=C(O)c1cccc2cccnc12,4
CC(C)[C@H]1COCc2cn(nn2)CCC[C@@H](C)C(=O)N1,-15[25 µM]
CN1CCN(c2ccc(NC(=O)N3CCc4ccccc43)cc2)CC1,73*
O=C(C[C@@H]1CC[C@@H]2[C@H](COC[C@H](O)CN2Cc2cc(F)ccc2F)O1)NCc1ccc(Oc2ccccc2)cc1,63*[25 µM]
COc1ccc(Br)c(C(=O)NCCC(C)C)c1,0
O=C1N=C(N2CCOCC2)S/C1=C/c1ccc(-c2ccc(F)cc2)o1,-14
C[C@@H]1CN(C)C(=O)Cc2cc(N)ccc2O[C@H]1CN(C)C(=O)OC(C)(C)C,-2
COCC(=O)N(C[C@@H]1N[C@H](CO)[C@H]1c1ccc(C2=CCCC2)cc1)C(C)C,-13
COc1cccc(-c2ccc(C3[C@@H]4CN(Cc5cccc(F)c5)C[C@H]3N4)cc2)c1 (some centres not stated),60*!
CC=Cc1ccc2n(c1=O)C[C@H]1[C@H](CO)[C@@H](C(=O)NCC(F)(F)F)N(C(=O)c3cccnc3)[C@@H]21 (mixture of isomers),-11[25 µM]
COc1ccc(C#Cc2ccc([C@@H]3[C@H](CO)N4CCCCN(C(=O)c5ccncc5)C[C@@H]34)cc2)cc1,-19[25 µM]
O=C1[C@H](Cc2ccc(C(F)(F)F)cc2)CCn2cc(nn2)COC[C@@H]2CCCCN2C(=O)[C@H](Cc2ccc(C(F)(F)F)cc2)CCn2cc(nn2)COC[C@@H]2CCCCN12,9
SMILES,CD40 NFkB inh
CC(C)NC(=O)N1C[C@@H]2C(c3ccc(Br)cc3)[C@H](C1)N2CC(F)(F)F (some centres not stated),-1
O=C(/C=C/c1ccccc1)CCN1CCOCC1,-7
CC(C)CC#Cc1ccc([C@H]2[C@@H](CO)N3C(=O)CN(C(=O)c4ccccn4)C[C@@H]23)cc1,-10[25 µM]
O=C(/C=C/c1cccs1)c1ccc(N2CCOCC2)cc1,54*
Cc1nc(NCc2ccco2)c2c(C)c(C)sc2n1,49*
COc1ccc(CN(CCC(c2ccccc2)c2ccc(OC(C)C)cc2)C(=O)CCl)cc1OC (configuration not stated),44*
CN1CCN(C(=O)C[C@@H]2CC[C@H]3[C@@H](COC[C@@H](O)CN3C(=O)Nc3ccc4c(c3)OCO4)O2)CC1,+[25 µM]
CS(=O)(=O)N1C2CN(CC(F)(F)F)CC1C2c1ccc(Br)cc1 (configuration not stated),-7
Cc1cc(N)c2ccccc2n1,3
COc1ccc(C(=O)NCC2CCCN2S(=O)(=O)c2ccccc2)cc1OC (configuration not stated),3
Cc1ccccc1S(=O)(=O)NCC[C@@H]1CC[C@H](NC(=O)C2CCCC2)[C@@H](CO)O1,-2
CCN(CC(=O)Nc1ccc(NC(C)=O)cc1)C(=O)C1CCCC1,1
CC(C)(C)n1ncc2c(=O)n(CC(=O)c3ccccc3)cnc21,-82
COc1cc(/C=N/n2cnnc2)ccc1OCC(=O)N1CCOCC1,6
CC(=O)Nc1cccc2c1O[C@H](CN(C)C(=O)NC(C)C)[C@H](C)CN(C)C2=O,-6
Cc1ccc(NC(=O)CNC(=O)c2cccc(C)c2)nc1,58*
CN(C)C(=O)c1cccc(-c2ccc([C@H]3[C@@H](C#N)N(C(=O)C4CCCC4)[C@H]3CO)cc2)c1,14
CCCNC(=O)N1[C@@H](C#N)[C@H](c2ccc(-c3cccc(OC)c3)cc2)[C@@H]1CO,51*[25 µM]
C[C@@H]1CN(C)C(=O)c2ccccc2O[C@H]1CN(C)S(C)(=O)=O,10
O=C(c1cccc(F)c1)N1CC[C@@H]2[C@@H](CO)Nc3ccc(-c4ccc(F)cc4)cc3[C@@H]21,-7
COc1ccc(CN(C)C[C@H]2Oc3ccc(NC(=O)Cc4cn(C)c5ccccc45)cc3CC(=O)N([C@@H](C)CO)C[C@@H]2C)cc1,6
O=C(CSC1=NCCS1)N1N=C(c2cccs2)CC1c1ccc(F)cc1 (configuration not stated),8
N#C[C@@H]1[C@H](c2ccc(C#CC3CCCC3)cc2)[C@@H](CO)N1C(=O)Nc1ccc(F)cc1,48*
COCCCNC(=O)c1ccc([N+](=O)[O-])c(Cl)c1,21
Cc1ccc(S(=O)(=O)N2CCC(N3CCC(C)CC3)CC2)cc1,6
SMILES,CD40 NFkB inh
COc1ccc(C#Cc2ccc3c(c2)[C@@H]2[C@@H](CCN2C(=O)C2CCCC2)[C@H](CO)N3)cc1,2
C[C@@H]1CN([C@@H](C)CO)C(=O)c2c(c3ccccc3n2C)-c2ccccc2CO[C@@H]1CN(C)C(=O)Nc1ccccc1C(F)(F)F,55*[25 µM]
CN1c2ccc(-c3ccccc3F)cc2[C@H]2[C@H](CCN2S(=O)(=O)c2ccc(F)cc2)[C@H]1CO,1
CCN1C(=O)c2ccccc2Sc2ccc(C(=O)NCCCN3CCCCC3)cc21,7
CN1CCN(C(=O)C[C@@H]2CC[C@@H]3[C@H](COC[C@H](O)CN3C(=O)Nc3ccc4c(c3)OCO4)O2)CC1,-37[25 µM]
COc1ccc(S(=O)(=O)N2C[C@H](O)COC[C@H]3O[C@H](CC(=O)N[C@@H]4CCN(Cc5ccccc5)C4)CC[C@@H]32)cc1,3[25 µM]
COCC(=O)Nc1ccc2c(c1)C(=O)N(C)[C@@H]1CC[C@@H](CC(=O)NC3Cc4ccccc4C3)O[C@@H]1CO2,-6[25 µM]
CO[C@H](CN(C)Cc1cc(F)ccc1F)[C@H](C)CN([C@@H](C)CO)S(=O)(=O)c1ccc(F)cc1,5
CCc1ccc(C(=O)COC(=O)CNC(=O)C2CCCCC2)cc1,66*
COc1ccccc1C#Cc1ccc2c(c1)[C@@H]1[C@@H](CCN1C(=O)CN1CCOCC1)[C@H](CO)N2,-52[25 µM]
O=C1c2ccccc2-c2c1c1ccccc1c(=O)n2CCO,-182
COc1cc2c(cc1OC)C1Cc3ccc(OC)c(OC)c3CN1CC2 (configuration not stated),-15[25 µM]
COC(=O)N(C)C[C@H]1OCc2ccccc2-c2ccccc2C(=O)N([C@H](C)CO)C[C@@H]1C,-11
O=[N+]([O-])c1ccc(CS(=O)c2ccccc2)cc1 (configuration not stated),-6
Fc1ccc(NC2=NCCCCC2)cc1,8
N#C[C@H]1[C@H](c2ccc(C#Cc3ccc(F)cc3)cc2)[C@H](CO)N1C(=O)C1CCCC1,-13

# Source: PubChem BioAssay
